Bioassay records (PubChem BioAssay)
Compounds with a hit are over-represented: about 2.8% of the library has one in this group of screens.
PAX8 inh HTS: lowers PAX8-driven luciferase in RMG-I cells. AID 652154. RMG-I TPO-luciferase reporter, SteadyGlo, 24 h. 360,000 compounds, 1.2% hits. inhibition, % at 12.6 µM;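 active means mean replicate inhibition at least 60% with every replicate also reaching 60%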;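 further: luciferase light reporting Pax8 driven TPO promoter activity; plate controls were median of neutral control wells for no effect and mitoxantrone controls for full effect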
LMP1 NFkB inh: reduces LMP1-driven NF-kappaB luciferase signal | LMP1-induced NF-kappaB luciferase reporter cells, luminescence | inhibition, % at 12.5 µM | 350,000 compounds, 0.69% hits | AID 504558; in the data active means inhibition above about 41%;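 further: 0% = neutral control wells and 100% = reference inhibitor control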
Peg3 promoter: Peg3 promoter activity inhibition; 360,000 compounds, 1.7% hits; HeLa PEG-Prom luciferase reporter, luminescence, overnight; inhibition, % at 20 µM;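 active means inhibition of at least 50% at 20 µM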
HIF-2a inh: blocks HIF-2a reporter activity; 360,000 compounds, 0.72% hits; AID 624352; inhibition, % at 18.8 µM; 786-0 RCC cells HIF-2a reporter, luciferase luminescence, overnight;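 active means inhibition of the luminescence signal of 40% or more relative to plate controls, in a single-dose primary screen at 18.75 µM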
MITF TRPM1 inh: reduces MITF-dependent TRPM1 promoter luciferase signal; SK-MEL-5 TRPM1 promoter luciferase, 24 h; inhibition, % at 12.5 µM; 330,000 compounds, 0.83% hits; AID 488899;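 active means mean inhibition across replicates of 60% or more, whatever share of single replicates reaches that level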
Shn3 3UTR inh: Schnurri-3 reporter inhibition in Clone20 osteoblasts; Clone20 osteoblast Shn3 3'UTR firefly luciferase, 24 h; inhibition, % at 12.5 µM; 360,000 compounds, 0.52% hits; AID 588674;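 active means mean inhibition of at least 75% with every replicate also reaching 75%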;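 further: 0% = median of neutral control wells and 100% = pilot-screen positive control compound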
The depositor's hits bear a star; / = no result shown; ! = a repeat was not active.

SMILES | PAX8 inh HTS | LMP1 NFkB inh | Peg3 promoter | HIF-2a inh | MITF TRPM1 inh | Shn3 3UTR inh
O=C(Cc1ccncc1)N[C@@H]1CC[C@H](CCn2cc(-c3ccccc3F)nn2)O[C@@H]1CO | 6 | / | / | / | / | /
COC(=O)Cn1c2ccc(OC)cc2c2nc3ccccc3nc21 | 19 | -4 | 23 | 6 | 8 | 5
Cc1cc2ncn(/N=C/c3ccc([N+](=O)[O-])s3)c2cc1C | 22 | -3 | 73* | -6 | 43 | 3
COc1ccc(Br)cc1/C=N/NC(=O)c1ccc(COc2ccc3c(c2)CCC3)o1 | / | -7 | -5 | -26 | -12 | -17
COc1ccc(-c2ccc(C3[C@@H]4CN(Cc5cc(OC)cc(OC)c5)C[C@H]3N4)cc2)cc1 (some centres undefined) | 86*! | / | / | / | / | /
Cn1c2ccccc2c(=O)c2c(=O)n(C3CCCCC3)c(-c3ccco3)nc21 | 18 | -3 | 0 | -2 | 70* | 2
COc1ccccc1-c1ccc2n(c1=O)C[C@H]1[C@H](CO)[C@@H](C(=O)NCc3ccccc3Cl)N[C@@H]21 | 1 | / | / | / | / | /
Cc1ccc(S(=O)(=O)Nc2ccc3c(c2)C(=O)N([C@H](C)CO)C[C@@H](C)[C@H](CN(C)S(=O)(=O)c2ccc(C)cc2)OCCCC[C@H](C)O3)cc1 | 84* | / | / | / | / | /
Nn1cnc2c(c1=O)C1(CCCCC1)Cc1ccccc1-2 | -3 | -6 | 23 | 27 | 3 | -41
COc1ccc(C2C3(C#N)C(N)=NC(OC)(OC)C23C#N)cc1 (centres undefined) | 16 | -1 | 17 | 5 | 18 | 4
CN1c2ccc(-c3ccc(C#N)cc3)cc2[C@H]2[C@H](CCN2S(=O)(=O)c2cccc(F)c2)[C@@H]1CO | 73* | / | / | / | / | /
COc1cc(C(=O)Oc2ccccc2/C=N/NC(=O)c2ccc(C)c(Cl)c2)cc(OC)c1OC | 0 | 57* | -6 | -6 | -2 | 57
CCN1CCN(Cc2ccc(NC(=O)c3ccc(C)c(/C=C/c4cnc(Nc5cc(N6CCNCC6)nc(C)n5)cn4)c3)cc2C(F)(F)F)CC1 | / | 69* | 96* | 1 | 98* | 96*
CN1CCN(c2ccc(NC(=S)NC(=O)c3cccc4c(Br)cccc34)cc2)CC1 | -14 | 0 | -22 | -14 | -8 | 10
Cc1noc(C)c1S(=O)(=O)Nc1ccc2c(c1)C(=O)N([C@H](C)CO)C[C@@H](C)[C@H](CN(C)C(=O)CCCN(C)C)OCCCC[C@@H](C)O2 | 2 | / | / | / | / | /
C[C@H]1CN([C@@H](C)CO)C(=O)c2cccc(NC(=O)CCCCCC(=O)Nc3ccccc3N)c2O[C@H]1CN(C)CC1CC1 | 9 | / | / | / | / | /
CCOC(=O)c1ccc(Nc2ncnc3ccc(C)cc23)cc1 | / | -4 | -6 | 23 | 5 | 27
CN1C(=O)c2cc(NC(=O)Nc3cccc(Cl)c3)ccc2OC[C@@H]2O[C@@H](CC(=O)NCCc3ccncc3)CC[C@H]21 | 74* | / | / | / | / | /
OC(CNCC1CCCO1)Cn1c2ccccc2c2ccccc21 (centres undefined) | / | -7 | -4 | 2 | -11 | 6
CCCOc1cccc(-c2cc(C(=O)N/N=C/c3ccccn3)c3ccccc3n2)c1 | 25 | 15 | 5 | -35 | 90* | 38
O=C(NC(c1ccc(-c2ccccc2)cc1)c1cnccn1)C1CCN(Cc2ccc(Oc3ccccc3)cc2)CC1 (centres undefined) | / | / | 56* | -21 | / | 20
C[C@@H]1CN([C@@H](C)CO)C(=O)Cc2cc(N(C)C)ccc2O[C@H]1CN(C)C | -10 | / | / | / | / | /
OC[C@H]1OC(O)[C@H](O)[C@@H](O)[C@H]1O (some centres undefined) | -5 | 56* | 8 | 9 | -5 | -1
CC(=O)N1CCc2c(sc(NC(=O)c3ccc([N+](=O)[O-])o3)c2C#N)C1 | 96* | -16 | 109* | -11 | 95* | 13
O=C(Cc1ccccc1)N[C@@H]1CC[C@H](CC(=O)N2CCOCC2)O[C@@H]1CO | -10 | / | / | / | / | /
SMILES | PAX8 inh HTS | LMP1 NFkB inh | Peg3 promoter | HIF-2a inh | MITF TRPM1 inh | Shn3 3UTR inh
C[C@@H]1CN([C@H](C)CO)C(=O)c2cc(NS(=O)(=O)c3ccccc3)ccc2O[C@@H]1CN(C)Cc1ccc(-c2ccccc2)cc1 | 0 | / | / | / | / | /
CCOC(=O)C1(Cc2ccc(Cl)cc2)CCN(C(C)Cc2ccc(O)c(OC)c2)CC1 (centres undefined) | 29 | 12 | 9 | 6 | 5 | 92*
O=C(c1ccc(COc2ccccc2Cl)o1)N1CCCC1 | / | 47* | -36 | -63 | 27 | -20
CC(CC(=O)N1CCN(c2cccc(Cl)c2)CC1)S(=O)(=O)c1ccc2c(c1)NC(=O)CO2 (centres undefined) | 37 | 22 | 16 | 2 | 25 | 89*
COc1cccc(NC(=O)CNS(=O)(=O)c2ccc(Cl)cc2)c1 | / | 3 | 8 | 13 | -7 | 3
Cc1csc(N=Nc2ccc(N(C)C)cc2)[n+]1[O-] | 68* | 55* | 18 | 5 | / | 5
Cc1ccc(-n2nc3c(N4CCC(C(=O)N5CCCCCC5)CC4)nnc(C)c3c2C)cc1 | / | -13 | 30 | 15 | -9 | 14
O=C(C[C@H]1CC[C@@H]2NC[C@@H](O)COC[C@H]2O1)Nc1ccccc1 | -7 | / | / | / | / | /
O=C(/C=C/c1ccc(Cl)c([N+](=O)[O-])c1)Nc1ccc(NC(=O)c2ccco2)cc1 | 15 | -1 | 61* | -13 | 3 | -2
O=C(C[C@H]1C[C@H]2c3cc(NS(=O)(=O)c4ccc(F)cc4)ccc3O[C@H]2[C@@H](CO)O1)NCc1ccc(-c2ccccc2)cc1 | 53 | / | / | / | / | /
CCOC(=O)c1c(C)n(-c2ccc(C)cc2)c2ccc(OCC(O)CN3CCN(C)CC3)cc12 (centres undefined) | 28 | -1 | 78* | 13 | 35 | -1
Cc1ccc2[nH]c3c(c2c1)CCCC3C(N)=O (centres undefined) | 24 | -4 | 19 | -6 | -2 | -16
C[C@@H]1CN([C@@H](C)CO)C(=O)Cc2cc(NC(=O)Cc3cn(C)c4ccccc34)ccc2O[C@H]1CN(C)Cc1ccc(Oc2ccccc2)cc1 | 86* | / | / | / | / | /
O=C(Nc1ccc(F)cc1)N1CCCCN2[C@@H](CO)[C@@H](c3ccc(-c4ccccc4F)cc3)[C@@H]2C1 | 37 | / | / | / | / | /
COc1ccc(OC)c(/C=C/C(=O)N2C(=O)c3cccc(N)c3C2=O)c1 | 8 | -32 | 64* | 7 | 55 | 92*
Cc1ccc(S(=O)(=O)Nc2ccc3c(c2)C(=O)N([C@H](C)CO)C[C@@H](C)[C@@H](CN(C)Cc2ccc(C(=O)Nc4ccccc4N)cc2)O3)cc1 | 5 | / | / | / | / | /
COc1cc(C(=O)c2cc3c(cc2C)OCO3)cc(OC)c1OC | 84* | / | -71 | 5 | / | 20
NC(=Nc1nc(-c2ccccn2)cc2ccccc12)c1ccccn1 | 58 | 67* | 49 | -29 | 65* | 88*
O=C(C[C@@H]1CC[C@@H]2[C@H](COC[C@H](O)CN2Cc2ccc(F)cc2)O1)NCc1ccccc1Cl | 53 | / | / | / | / | /
C=CC[n+]1c(-c2ccc(C)cc2)csc1Nc1c(C)n(C)n(-c2ccccc2)c1=O | 2 | -3 | 16 | 4 | 3 | 21
Brc1ccc(OCc2ccccc2)c(CNCc2ccncc2)c1 | / | 6 | 51* | 3 | 5 | 69
C[C@@H]1CN([C@H](C)CO)C(=O)c2cc(NS(=O)(=O)c3ccc(Cl)cc3)ccc2O[C@@H](C)CCCCO[C@H]1CN(C)C(=O)Nc1ccc(F)cc1 | 67* | / | / | / | / | /
